Growth data for 12 molecules are collected here from PubChem BioAssay (NCI).

Among the test systems are NCI-H23 lung; NCI-H226 lung; NCI-H322M lung; HOP-62 NSCLC; NCI-H460 lung; HOP-92 NSCLC; NCI-H522 lung; A549/ATCC NSCLC; 786-0 renal; COLO 205 colon.
Common to all, as to assay: NCI-60 one-dose screen, 48 h (100 = growth as untreated, 0 = no growth, -100 = all killed)
What all share (details): 10 µM unless noted

The structures appear in SMILES notation. This is part of a sample that, as a whole, favours compounds with a hit. Of some 83,000 tested, about 20% had one in any assay.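 A percent growth of 40 corresponds to 60% growth inhibition; 0 means no net growth; -100 means all cells died. Active threshold: below 10.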 Unmarked numbers belong to inactive results. Activity calls are given as the source filed them.

With `Cc1ccc(/C=C/C(=O)Nc2ncc(Cc3ccc(F)cc3)s2)o1`, the growth with NCI-H23 lung was 75.2%; in the test with NCI-H226 lung it was 85.8%; in the test on NCI-H322M lung, 59.4%; in the test on HOP-62 NSCLC, 55.1%; with NCI-H460 lung, 30.4%; in the test on HOP-92 NSCLC, 77.8%. Further, the growth in the test with NCI-H522 lung is 38%; with A549/ATCC NSCLC, 49%; in the test with 786-0 renal, 66.5%; in the test on COLO 205 colon it was 31.8%.

As to `C=CCn1c(SCC(=O)Nc2ccc(/C(C)=N/O)cc2)nnc1-c1cc(-c2ccc(S(N)(=O)=O)cc2)nc2ccccc12`, the growth was 97.3% in the test on NCI-H23 lung; 84.1% in the test with NCI-H226 lung; 96.7% in the test with NCI-H322M lung; 84.3% in the test on HOP-62 NSCLC; 91% with NCI-H460 lung; 72.3% in the test on HOP-92 NSCLC. Further, the growth was 68.8% in the test with NCI-H522 lung, 110% in the test on A549/ATCC NSCLC, 85.4% in the test with 786-0 renal and 94.2% with COLO 205 colon.

With `O=C(/C=C(O)/C=C/c1cccc2[nH]ccc12)/C=C/c1cccc2[nH]ccc12`, the growth with NCI-H23 lung was 80.5%; in the test on NCI-H226 lung, 99.5%; with NCI-H322M lung, 98.9%; with HOP-62 NSCLC, 76.4%; with NCI-H460 lung it was 98.3%; with HOP-92 NSCLC, 62.1%. In addition, the growth with NCI-H522 lung was 34%; in the test with A549/ATCC NSCLC it was 87.5%; in the test on 786-0 renal, 86%; in the test on COLO 205 colon it was 55.8%.

For `C=Cc1cnc(Nc2ccc(OC)cc2)nc1NCCCNC(=O)C1CCC1`, the growth in the test on NCI-H23 lung was 45.2%; in the test with NCI-H226 lung, 46.5%; with NCI-H322M lung, 68.8%; in the test on HOP-62 NSCLC, 40.7%; in the test on NCI-H460 lung, 34.5%; with HOP-92 NSCLC it was 55.4%. The growth was 47.9% in the test on NCI-H522 lung, 32.4% with A549/ATCC NSCLC, 44.3% in the test with 786-0 renal and 44.8% in the test with COLO 205 colon.

Consider `FC(F)(F)Oc1cccc(-c2cnc3ccc(-c4ccncc4)nn23)c1`, for which the growth with NCI-H23 lung was 15.6%; with NCI-H226 lung, 33.5%; in the test on NCI-H322M lung it was 27.4%; with HOP-62 NSCLC, 20.2%; in the test with NCI-H460 lung, 17.6%; in the test with HOP-92 NSCLC it was 17.4%. Also, the growth was 1.55% (active) in the test on NCI-H522 lung, 11.5% in the test with A549/ATCC NSCLC, 21.1% with 786-0 renal and 16.1% in the test on COLO 205 colon.

Take `CC(C)(C)n1cc(-c2ccnc(NCCNS(=O)(=O)c3ccc(O)cc3)c2)c(-c2cccc(O)c2)n1`: the growth in the test on NCI-H23 lung was 98.6%; in the test with NCI-H226 lung, 102%; with NCI-H322M lung, 105%; in the test with HOP-62 NSCLC it was 101%; in the test on NCI-H460 lung it was 104%; in the test on HOP-92 NSCLC, 102%. The growth was 94.8% in the test on NCI-H522 lung, 97.3% with A549/ATCC NSCLC, 103% in the test with 786-0 renal and 91.9% in the test on COLO 205 colon.

As for `CCN1C(=O)N(CC)C2C1NN=c1s/c(=C\c3cnc(C)n3C)c(=O)n12` (stereo not given), the growth in the test on NCI-H23 lung is 38.1%; in the test on NCI-H226 lung it was 53.3%; with NCI-H322M lung, 29.6%; with HOP-62 NSCLC it was 34.4%; in the test on NCI-H460 lung, 4.44% (active); with HOP-92 NSCLC, 43%. Also, the growth in the test with NCI-H522 lung was -14.4% (active); with A549/ATCC NSCLC, 15.8%; in the test on 786-0 renal, 28.4%; in the test with COLO 205 colon, 14.5%.

On to `OCCNCCNC(Cc1ccc(Cl)cc1)c1ccccc1` (stereo not given), for which the growth was 96.2% in the test on NCI-H23 lung; 98.1% with NCI-H226 lung; 93.1% with NCI-H322M lung; 72.2% in the test with HOP-62 NSCLC; 107% with NCI-H460 lung; 38.4% in the test on HOP-92 NSCLC. In addition, the growth in the test on NCI-H522 lung is 64.1%; in the test with A549/ATCC NSCLC it was 88.1%; in the test with 786-0 renal, 57.5%; in the test on COLO 205 colon, 70%.

As for `O=c1c2ccccc2c(=O)c2c1sc1c(=O)c3ccc(O)cc3c(=O)c12`, the growth with NCI-H23 lung is -38.8% (active); in the test with NCI-H226 lung, -91.3% (active); with NCI-H322M lung it was -95.9% (active); in the test on HOP-62 NSCLC, -78.8% (active); in the test on NCI-H460 lung, -73.1% (active); with HOP-92 NSCLC, -24.9% (active). Moreover, the growth with NCI-H522 lung is -64.5% (active); in the test on A549/ATCC NSCLC, -55.1% (active); in the test with 786-0 renal, -52.7% (active); with COLO 205 colon, -82.5% (active).

As for `Cc1ccc(S(=O)(=O)Oc2ccc3sc4cccc(NCCN(C)C)c4c(=O)c3c2)cc1`, the growth in the test on NCI-H23 lung was -93.5% (active); with NCI-H226 lung, -71.9% (active); with NCI-H322M lung it was -88.1% (active); with HOP-62 NSCLC it was -89.6% (active); in the test on NCI-H460 lung, -92.7% (active); with HOP-92 NSCLC, -77.4% (active). The growth was -81.7% (active) in the test with NCI-H522 lung, -74.1% (active) with A549/ATCC NSCLC, -85.7% (active) with 786-0 renal and -83.8% (active) in the test on COLO 205 colon.

For the molecule `O=C(Nc1ncc(Cc2cc(C(F)(F)F)ccc2Cl)s1)c1cccs1`, the growth is 58.2% with NCI-H23 lung; 76.5% in the test on NCI-H226 lung; 65.5% in the test on NCI-H322M lung; 42.5% in the test with HOP-62 NSCLC; 32.2% in the test with NCI-H460 lung; 47.1% in the test with HOP-92 NSCLC. The growth in the test on NCI-H522 lung is 35.2%; with A549/ATCC NSCLC, 37.8%; in the test on 786-0 renal it was 79.6%; in the test with COLO 205 colon it was 56.2%.

Turning to `CSC1=Nc2c(c(C)c(-c3ccccc3)n2CCCC(=O)O)C2=NC(=O)C[C@H](C)N12`, the growth in the test on NCI-H23 lung was 105%; in the test with NCI-H226 lung, 110%; in the test with NCI-H322M lung, 102%; with HOP-62 NSCLC, 89.7%; in the test on NCI-H460 lung, 102%; in the test with HOP-92 NSCLC, 94.3%. Besides, the growth with NCI-H522 lung was 93%; in the test with A549/ATCC NSCLC it was 101%; in the test with 786-0 renal, 102%; in the test with COLO 205 colon, 119%.
